# A selection: hits, their analogues and other compounds. The true share with any hit is near 3%.
# VDR inhibitor: vitamin D3 receptor (human) inhibition; 0.93% of 400,000 active; AID 504847; Potency, µM, without a hit: max response, negative = inhibition, usual class: inhibitors; VDR-SRC2-3 peptide fluorescence polarization, 2 h; P11473; also: % is scaled to controls: 0 for no effect and ±100 for the full control effect
# Target sequence (P11473 whole entry, looked up): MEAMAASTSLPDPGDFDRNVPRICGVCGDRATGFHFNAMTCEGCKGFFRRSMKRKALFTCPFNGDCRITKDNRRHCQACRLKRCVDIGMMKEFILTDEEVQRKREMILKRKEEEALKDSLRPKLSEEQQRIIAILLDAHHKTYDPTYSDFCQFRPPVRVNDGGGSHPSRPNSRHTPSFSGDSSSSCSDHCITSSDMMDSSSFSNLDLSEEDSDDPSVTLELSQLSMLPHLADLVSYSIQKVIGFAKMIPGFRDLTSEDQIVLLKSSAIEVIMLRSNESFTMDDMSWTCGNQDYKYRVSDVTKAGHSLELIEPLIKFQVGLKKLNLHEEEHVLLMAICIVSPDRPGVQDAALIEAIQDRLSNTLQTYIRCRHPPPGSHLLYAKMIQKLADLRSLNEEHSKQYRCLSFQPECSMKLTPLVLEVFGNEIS
#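 Signal is fluorescence polarization, reporting how far test compounds block the interaction of VDR with the SRC2-3 coregulator peptide after a 2 h room-temperature incubation.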
# PLK1 PBD inh: PLK1 (human) polo-box domain binding inhibition; P53350; Plk1 PBD binding of FITC phosphopeptide, fluorescence polarization; Potency, µM, for inactives: max response, negative = inhibition, actives largely listed as inhibitors; 2.8% of 360,000 active; AID 720504; also: series mostly up to about 57 µM; % is scaled to controls: 0 for no effect and ±100 for the full control effect; nearly all actives have a fitted effect of over 65% in size
# USP1-UAF1 inh: USP1/UAF1 (human) deubiquitinase inhibition | AID 743255 | Potency, µM (highest dose often 57.1 µM), inactives show top-dose activity change, negative = inhibition, hits mostly inhibitors | 0.23% of 390,000 active | recombinant USP1/UAF1, Ub-Rhodamine cleavage fluorescence; also: % is scaled to controls: 0 for no effect and ±100 for the full control effect; nearly all actives have a fitted effect of over 60% in size
#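 Step one: compound is pinned into 1nM USP1/UAF1 in HEPES pH 7.8 buffer with TCEP. Step two: 15 min room-temperature incubation. Step three: Ub-Rho (150nM final) starts cleavage, tracked by fluorescence over six one-minute reads.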
# GCN5L2 inh: inhibitors of human GCN5L2 histone acetyltransferase; GCN5L2 HAT assay, ThioGlo1 CoA-SH fluorescence; Potency, µM (highest dose often 58.9 µM), without a hit: top-dose activity change, negative = inhibition, hits mostly inhibitors; 0.21% of 390,000 active; also: % is scaled to controls: 0 for no effect and ±100 for the full control effect
#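 Fluorescence readout, Ex340nm/Em540nm: ThioGlo1 (50uM final) reacts with free CoA thiol released as 20nM GCN5L2 acetylates H3(1-25) peptide (75uM) using acetyl-CoA (70uM). Compound and enzyme sat 15 min beforehand; 20 min room-temperature reaction.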
# TSG101-PTAP inh: blocks PTAP/TSG101 interaction to inhibit HIV-1 budding. Q99816. Fluorescence polarization, FITC-PTAP peptide / Tsg101 binding. Potency, µM (series often up to 115 µM), for the others: top-dose activity change, negative = inhibition, usual class: inhibitors. 340,000 tested, under 10 active; active = well fitted inhibition curve with a large enough effect in the main read-out, with a control signal flat, not every such curve was filed as active; inconclusive = small, poorly fitted or top-dose-only effect, or effect the other way, or a change in a side signal; inactive = no such curve, though single readings can be large or run the other way; also: % of control where 0% means no effect
#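 Steps: Tsg101 binding domain dispensed (10 uM final), compounds pinned in DMSO, FITC-labeled PTAP-motif peptide added (50 nM final); after 20 min binding at room temperature, polarization measured.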
# TbPYK confirm: Trypanosoma brucei pyruvate kinase inhibition, cherry-pick confirmation | shares compounds with PLK1 PBD inh | recombinant TbPYK, Kinase-Glo ATP luminescence | Potency, µM (doses to about 76.9 µM), without a hit: at the top dose activity change, negative = inhibition, actives largely listed as inhibitors | 67% of 890 active; also: % is scaled to controls: 0 for no effect and ±100 for the full control effect; nearly all actives have a fitted effect of over 70% in size
# TbPYK orthogonal: inhibits T. brucei pyruvate kinase in orthogonal ADP-Glo assay; shares compounds with PLK1 PBD inh; recombinant TbPYK, ADP-Glo luminescence, 60 min; Potency, µM (top dose mostly 76.9 µM), for inactives: top-dose activity change, negative = inhibition, most hits filed as inhibitors; 62% of 890 active; AID 720584; also: % is scaled to controls: 0 for no effect and ±100 for the full control effect; nearly all actives have a fitted effect of over 75% in size
# Active calls of the source: *; ? = inconclusive; / = no result shown. Unless noted, calls follow the shape of the dose curve; as a rule, active = well fitted curve in the direction sought with a large enough effect; inconclusive = small, poorly fitted or top-dose-only effect, or another doubt; inactive = no such curve, though single readings can be large; an effect the other way counts as inactive or inconclusive. Potency is read from the fitted curve at half-maximal effect.
SMILES,VDR inhibitor,PLK1 PBD inh,USP1-UAF1 inh,GCN5L2 inh,TSG101-PTAP inh,TbPYK confirm,TbPYK orthogonal
Cc1cccc(NC(=O)CN2C(=O)N/C(=C/c3ccc(C)o3)C2=O)c1,?,3%,-17%,-23%,11%,?,35µM*
CS(=O)(=O)c1sc2nc(-c3cccs3)cc(-c3ccccc3)c2c1N,?,8.4µM*,-17%,?,1%,?,35µM*
N#CC1=C(N)C2=CCCC[C@H]2[C@H](c2ccc(Br)cc2)C1(C#N)C#N,?,?,-25%,7%,-7%,/,/
Clc1nssc1=Nc1ccc(Br)cc1,35µM*,2.1µM*,-36%,8.9µM*,5%,8.9µM*,11µM*
CCOc1cc(CNCc2ccc(C(=O)O)cc2)ccc1OC,14%,-15%,-3%,-3%,0%,/,/
COc1cccc(C(c2sc3nc(C)nn3c2O)N2CCc3ccccc3C2)c1 (stereo unspecified),-22%,?,-11%,-11%,1%,20µM*,25µM*
CCOC(=O)C1=C(N)N(c2ccccc2)C(=O)C1,25µM*,3µM*,-10%,93%,-1%,-2%,-2%
O=C1C=CC(=O)N1CCCCCCN1C(=O)C=CC1=O,3.2µM*,3.4µM*,-9%,0%,-3%,7.1µM*,7.1µM*
Cc1ccc(-c2cc(C(=O)Nc3cccnc3)c3ccccc3n2)o1,-25%,?,-11%,?,-28%,?,-27%
Cc1cc(-c2cc(-c3ccc(Cl)cc3)nc(N)c2C#N)co1,?,21µM*,-22%,?,-3%,-21%,40µM*
S=C(c1ccc(Br)cc1)N1CCCC1,3%,?,-19%,1%,-2%,/,/
CN(C(=O)CS(=O)(=O)c1cn(CC(=O)N2CCCCC2)c2ccccc12)c1ccccc1,3%,-2%,-19%,-5%,-4%,/,/
C[C@H]1CCC/C=C/[C@@H]2C[C@H](O)C[C@H]2[C@H](O)[C@H](S(=O)c2ccc(O)cc2)CC(=O)O1 (stereo partly specified),?,11µM*,-10%,/,-6%,18µM*,13µM*
COc1ccc(NC(=O)CSc2n[nH]c(N)n2)cc1OC,0%,-4%,-6%,13%,0%,/,/
Cc1ccccc1CN1C(=O)c2ccccc2Sc2ccc(C(=O)NC(C)c3ccccc3)cc21 (stereo unspecified),-1%,/,-13%,-8%,/,/,/
Cc1ccc(F)cc1C(=O)N1CCOCC1c1cc(C(=O)Nc2ccccc2)no1 (stereo unspecified),/,-2%,/,/,/,/,/
CCCCC(=O)N(Cc1ccc2c(c1)OCO2)Cc1nc2ccccc2c(=O)[nH]1,?,6.7µM*,-2%,1%,-6%,7%,2%
COc1ccc(NC(=S)N(CCCN2CCN(C)CC2)Cc2cccs2)cc1,-10%,-5%,-19%,2%,1%,/,/
O=C(O)CCCn1c(=S)[nH]c2c(sc3ccc([N+](=O)[O-])cc32)c1=O,15%,-15%,-7%,-3%,-1%,7.9µM*,4.5µM*
CCOc1ccccc1C(=O)N(Cc1cccs1)c1ccc(Cl)cc1,18%,/,-7%,-15%,/,/,/
O=C(CN1CCN(c2ccc(O)cc2)CC1)Nc1ccc2c(c1)OCCO2,-18%,10%,-28%,1%,0%,22µM*,32µM*
COc1ccc(C)cc1NS(=O)(=O)c1c(C(=O)N2CCCCCC2)c(C)n(C)c1C,-1%,/,9%,-16%,/,/,/
CC1CCCN(C(=O)CNC(=O)c2ccco2)C1 (stereo unspecified),39%,-14%,-4%,0%,-7%,/,/
O=C1CC(Sc2nnnn2-c2ccccc2)C(=O)N1c1cccc(Cl)c1 (stereo unspecified),-5%,?,-9%,0%,-1%,28µM*,32µM*
CC1CCCN(C(=O)c2nn(C)c3c2CSc2ccccc2-3)C1 (stereo unspecified),-11%,?,-12%,?,2%,7.9µM*,10µM*

# Screening results deposited in PubChem by National Center for Advancing Translational Sciences (NCATS).
